According to PubChem BioAssay (NCATS):
Several values for one entry are separate records, joined by “and”; a condition that tells them apart may be missing. Identical values can stand only once. Inconclusive results are not listed. Unmarked numbers belong to inactive results. The call rests on the fitted dose curve; in most records, active means well fitted curve in the direction sought with a large enough effect; inconclusive means small, poorly fitted or top-dose-only effect, or another doubt; inactive means no such curve, though single readings can be large or run the other way. *1 amine or outer side, *2 acyl side, *3 side chain or, on linkers, in order; H or OH if unused. Where a SMILES comes first, the peptide text is derived from it. Bridges are numbered along the chain shown (N, C = ends). [ ]: non-standard residue; d: D form. The star is where a group is joined. ξ: configuration not given here. X5 = NC1=N[C@@H]([C@H](N[*:1])C(=O)[*:2])C[C@H](O)N1; ΔAla(Z-3-ureido) = NC(=O)N/C=C(\N)C(=O)O; d(aThr) = C[C@@H](O)[C@@H](N)C(=O)O; ξThr(3R) = C[C@@H](O)C(N)C(=O)O; β3hOrn = NCCC[C@H](N)CC(=O)*; X3 = CC[C@@H](C)CCCCC(=O)*; dDab = NCC[C@@H](N)C(=O)O; Dap = NC[C@H](N)C(=O)O

Assay: qHTS Assay for Identifying Gametocytocidal Compounds (AID 743244);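 further: actives lower the fluorescent signal which means gametocytes are killed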
Conditions: P. falciparum 3D7 stage III-V gametocytes, alamarBlue, 72 h; max response: stronger effect = lower value
Method in brief: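 P. falciparum 3D7 stage III–V gametocytes (20,000 cells/well) were exposed to compounds for 72 h at 37 °C, 5% CO2. AlamarBlue was then added for 24 h; decreased resorufin fluorescence (Ex 525/Em 598 nm) indicated loss of viability.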
On the % scale 0 is the no-effect control and ±100 the full control effect.

| Structure (SMILES) | max response |
| --- | --- |
| CN[C@@H]1[C@H](O[C@H]2[C@H](O[C@H]3[C@H](O)[C@@H](O)[C@H](N=C(N)N)[C@@H](O)[C@@H]3N=C(N)N)O[C@@H](C)[C@]2(O)CO)O[C@@H](CO)[C@H](O)[C@H]1O | 8.75% |
| CCCCCCCCCCCCCCCC(=O)OC[C@H](COP(=O)([O-])OCC[N+](C)(C)C)OC(=O)CCCCCCCCCCCCCCC | 1.23% |
| CC1(O)CCC(C(C)(C)O)CC1 (configuration not stated) | 5.51% |
| NCCC[C@H](N)CC(=O)N[C@H]1CNC(=O)[C@H]([C@H]2C[C@H](O)NC(N)=N2)NC(=O)/C(=C/NC(N)=O)NC(=O)[C@H](CO)NC(=O)[C@H](CO)NC1=O (β3hOrn-[Dap]SS[ΔAla(Z-3-ureido)][X5]; lactam 1-C) | 13.7% |
| CCCCC[C@H](O)/C=C/[C@@H]1[C@H]2C/C(=C/CCCC(=O)O)O[C@H]2C[C@H]1O | 18.5% |
| CO/N=C(\C(=O)N[C@@H]1C(=O)N2C(C(=O)O)=C(CSc3nnnn3C)CS[C@H]12)c1csc(N)n1 | 2.87% |
| O=C(OC[C@H]1O[C@](O)(COC(=O)c2cccnc2)[C@@H](OC(=O)c2cccnc2)[C@@H]1OC(=O)c1cccnc1)c1cccnc1 | -9.26% |
| CC(C)(C)C(=O)OCC(=O)[C@H]1CC[C@H]2[C@@H]3CCC4=CC(=O)CC[C@]4(C)[C@H]3CC[C@]12C | 6.08% |
| CCN(CC)CCOc1ccc2nc(N(C)C)sc2c1 | -4.7% |
| O=C(/C=C/c1cccc(F)c1)NC1CC1 | -1.6% |
| CCCCCCOC(=O)c1cccnc1 | 30.2% |
| O=C(O)CCC/C=C\C[C@@H]1[C@@H](/C=C/[C@@H](O)COc2cccc(Cl)c2)[C@H](O)C[C@@H]1O | -3.1% |
| O=C1[O][Bi][O]c2ccccc21 | 14.5% |
| C[N+]1(C)[C@@H]2CC(OC(=O)C(O)(c3cccs3)c3cccs3)C[C@H]1[C@@H]1O[C@@H]12 (some centres not stated) | 8.38% |
| O=C(Cc1cccs1)N[C@@H]1C(=O)N2C(C(=O)[O-])=C(C[n+]3ccccc3)CS[C@H]12 | 7.46% |
| COC(=O)[C@H]1[C@H]2C[C@@H]3c4[nH]c5cc(OC)ccc5c4CCN3C[C@H]2C[C@H](OC)[C@@H]1OC | 15% |
| CC(C)C[C@H](NC(=O)[C@@H](COC(C)(C)C)NC(=O)[C@H](Cc1ccc(O)cc1)NC(=O)[C@H](CO)NC(=O)[C@H](Cc1c[nH]c2ccccc12)NC(=O)[C@H](Cc1cnc[nH]1)NC(=O)[C@@H]1CCC(=O)N1)C(=O)N[C@@H](CCCN=C(N)N)C(=O)N1CCC[C@H]1C(=O)NNC(N)=O | 16.2% and -4.65% |
| COc1ccc(-c2noc(CC(=O)O)c2-c2ccc(OC)cc2)cc1 | 49.9% |
| CC[C@@H](C)CCCCC(=O)N[C@H](CCN)C(=O)N[C@@H](C(=O)N[C@H](CCN)C(=O)N[C@@H]1CCNC(=O)C([C@@H](C)O)NC(=O)[C@@H](CCN)NC(=O)[C@@H](CCN)NC(=O)[C@@H](CC(C)C)NC(=O)[C@@H](Cc2ccccc2)NC(=O)[C@@H](CCN)NC1=O)[C@@H](C)O (stereo partly drawn) (X3-[dDab][d(aThr)][dDab][dDab][dDab][dF][dL][dDab][dDab][ξThr(3R)]; lactam 4-C) | 13.9% |
| C=O | 20.4% |
| O=C(O)CCC(=O)c1ccc(-c2ccccc2)cc1 | 1.84% |
| Oc1cc(O)cc(O)c1 | 16.3% |
| CCN(CC)CCOC[C@H]1O[C@@H](O)[C@H](OCCN(CC)CC)[C@@H](O)[C@@H]1O | 6.01% |
| O=C(O)Cc1cc(I)c(Oc2ccc(O)c(I)c2)c(I)c1 | 10.9% |
| NCC[C@H](O)C(=O)N[C@@H]1C[C@H](N)[C@@H](O[C@H]2O[C@H](CN)[C@@H](O)[C@H](O)[C@H]2O)[C@H](O)[C@H]1O[C@H]1O[C@H](CO)[C@@H](O)[C@H](N)[C@H]1O | -2.69% |
| CC(=O)Nc1c(I)c(C(=O)O)c(I)c(N(C)C(C)=O)c1I | -0.708% |
| CC[C@H]1NC(=O)[C@@H](NC(=O)c2ncccc2O)[C@@H](C)OC(=O)[C@H](c2ccccc2)NC(=O)[C@@H]2CC(=O)CCN2C(=O)[C@H](Cc2ccccc2)N(C)C(=O)[C@@H]2CCCN2C1=O | 3.22% |
